Results reported in PubChem BioAssay (NCATS).
Records with an inconclusive call do not appear. Calls of active or inactive are those of the source. The call rests on the fitted dose curve; in most records, active means well fitted inhibition curve with a large enough effect; inconclusive means small, poorly fitted or top-dose-only effect; inactive means flat fitted curve, though single readings scatter.

tested on: KB-3-1; assay: Cytotoxic Profiling of Annotated Libraries Using Quantitative High-Throughput Screening (AID 1296008); details: Five cell lines viability, CellTiter-Glo ATP luminescence, 48-72 h; max response: hits give low values; further: nearly all actives have a fitted effect of over 60% in size
In short: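 Cytotoxicity was measured as CellTiter-Glo ATP luminescence, read after 10 min at room temperature. Compound treatment of the cells lasted 48 or 72 hr at 37 degrees Celsius in a qHTS format.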
On the % scale 0 is the no-effect control and ±100 the full control effect.

Row | SMILES | max response
1 | O=S(=O)(O)CCCS(=O)(=O)O | 0.835% (inactive)
2 | CN[C@@H]1[C@@H](O)[C@@H](O[C@@H]2[C@@H](O)[C@H](OC3OC(CN)=CCC3N)[C@@H](N)C[C@H]2N)OC[C@]1(C)O (stereo partly drawn) | -18.5% (inactive)
3 | CC(C)CN(C[C@@H](O)[C@H](Cc1ccccc1)NC(=O)O[C@@H]1CCOC1)S(=O)(=O)c1ccc(N)cc1 | 0.899% (inactive)
4 | CCCCCCCCCCCCCCCCCCCCCC(=O)Nc1ccn([C@@H]2O[C@H](CO)[C@@H](O)[C@@H]2O)c(=O)n1 | 3.81% (inactive)
5 | CCOC(=O)[C@H](CS)NCCN[C@@H](CS)C(=O)OCC | 6.15% (inactive)
6 | C=C1C(CCl)(CCl)C2(Cl)C(Cl)C(Cl)C1(Cl)C2(Cl)Cl (stereo not drawn) | 3.52% (inactive)
7 | COc1ccc(-c2noc(CC(=O)O)c2-c2ccc(OC)cc2)cc1 | 2.01% (inactive)
8 | O=[n+]1ccn([O-])c2ccccc21 | -0.645% (inactive)
9 | S=C=Nc1ccc(N=C=S)cc1 | -15.9% (inactive)
10 | CCCCCCCCCCCCCC(=O)OCC(COP(=O)([O-])OCC[N+](C)(C)C)OC(=O)CCCCCCCCCCCCC (stereo not drawn) | 15.8% (inactive)
11 | CCCCC[C@H](O)/C=C/[C@@H]1[C@H]2C/C(=C/CCCC(=O)O)O[C@H]2C[C@H]1O | 11.9% (inactive)
12 | CCCC(=O)Nc1c(I)cc(I)c(CC(CC)C(=O)O)c1I (stereo not drawn) | -4.08% (inactive)
13 | OC[C@H]1O[C@@H]2O[C@H]3[C@H](O)[C@@H](O)[C@@H](O[C@H]4[C@H](O)[C@@H](O)[C@@H](O[C@H]5[C@H](O)[C@@H](O)[C@@H](O[C@H]6[C@H](O)[C@@H](O)[C@@H](O[C@H]7[C@H](O)[C@@H](O)[C@@H](O[C@H]1[C@H](O)[C@H]2O)O[C@@H]7CO)O[C@@H]6CO)O[C@@H]5CO)O[C@@H]4CO)O[C@@H]3CO | 3.87% (inactive)
